Compound activity as filed in PubChem BioAssay.
USP30 inh – inhibitors of human USP30 deubiquitinase; purified USP30, Ub-rhodamine cleavage fluorescence; inhibition, % at 25 µM; Ubiquitin carboxyl-terminal hydrolase 30 (Homo sapiens), Q70CQ3; actives 5.3% (n = 47,000)
USP17 inh – inhibitors of human USP17 deubiquitinase; Ubiquitin carboxyl-terminal hydrolase 17-like protein 5 (Homo sapiens), A8MUK1; purified USP17, Ub-rhodamine cleavage fluorescence, 3 h; inhibition, % at 50 µM; actives 6.5% (n = 47,000); AID 1645855, 2021
USP28 inh – inhibitors of human USP28 deubiquitinase | AID 1645857, 2021 | purified USP28, Ub-rhodamine cleavage fluorescence, 30 min | actives 3% (n = 47,000) | inhibition, % at 25 µM | Ubiquitin carboxyl-terminal hydrolase 28 (Homo sapiens), Q96RU2
USP8 block – inhibitors of human USP8 deubiquitinase; purified USP8, Ub-rhodamine cleavage fluorescence, 30 min; actives 4.2% (n = 47,000); inhibition, % at 20 µM; Ubiquitin carboxyl-terminal hydrolase 8 (Homo sapiens), P40818
USP10 inh – inhibitors of human USP10 deubiquitinase. Ubiquitin carboxyl-terminal hydrolase 10 (Homo sapiens), Q14694. inhibition, % at 20 µM. purified USP10, Ub-rhodamine fluorescence, 60 min. AID 1645856, 2021. actives 1.1% (n = 47,000)
Target sequence (Q14694 whole entry, looked up): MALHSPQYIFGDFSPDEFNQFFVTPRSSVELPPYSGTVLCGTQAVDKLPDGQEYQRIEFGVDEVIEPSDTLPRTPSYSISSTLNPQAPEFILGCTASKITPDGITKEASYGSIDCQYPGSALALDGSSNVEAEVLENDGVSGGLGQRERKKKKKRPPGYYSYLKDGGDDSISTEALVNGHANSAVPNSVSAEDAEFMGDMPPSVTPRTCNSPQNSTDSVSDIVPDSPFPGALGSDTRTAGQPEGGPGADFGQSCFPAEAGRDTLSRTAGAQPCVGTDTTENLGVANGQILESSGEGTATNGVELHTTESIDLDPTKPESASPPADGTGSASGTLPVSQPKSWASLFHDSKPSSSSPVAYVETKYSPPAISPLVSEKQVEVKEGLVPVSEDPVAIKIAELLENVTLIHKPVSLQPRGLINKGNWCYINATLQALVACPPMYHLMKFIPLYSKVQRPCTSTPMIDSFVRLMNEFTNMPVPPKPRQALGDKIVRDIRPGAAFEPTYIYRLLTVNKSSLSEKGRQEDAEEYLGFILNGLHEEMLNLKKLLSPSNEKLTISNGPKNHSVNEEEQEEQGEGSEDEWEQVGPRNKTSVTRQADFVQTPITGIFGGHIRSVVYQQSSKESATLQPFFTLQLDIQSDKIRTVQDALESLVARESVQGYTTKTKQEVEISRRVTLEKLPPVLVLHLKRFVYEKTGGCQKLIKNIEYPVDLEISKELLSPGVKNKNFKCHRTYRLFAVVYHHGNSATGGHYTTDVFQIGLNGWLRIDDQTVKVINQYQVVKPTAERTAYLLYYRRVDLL
An asterisk follows results filed as active; · = not tested or not shown. Shown are actives, neighbours in structure and some others; about 14% of the full set was active somewhere. No stated cut-off is given here; in the data, active means inhibition above about 30%; inactive means the rest.

SMILES | USP30 inh | USP17 inh | USP28 inh | USP8 block | USP10 inh
Nc1nccc(/C=C/c2c(Cl)cccc2Cl)n1 | -7.8 | 31.5* | 10.0 | 18.9 | 10.0
Cc1cccc(C)c1NC(=O)c1cc(S(=O)(=O)N2CCN(Cc3ccc4c(c3)OCO4)CC2)ccc1F | 4.7 | 2.5 | 2.2 | 3.5 | 10.9
O=C(Nc1ccc(CN2CCOCC2)cc1)c1cc2cc(Br)ccc2o1 | -34.1 | 5.4 | 46.6* | 1.6 | -1.6
COc1ccccc1CNC(=O)Cn1cnc2c(-c3ccccc3)csc2c1=O | 32.8* | 20.7 | 20.0 | 69.7* | 40.4*
COc1ccc(C(=O)Nc2ccc(O)cc2C(=O)O)cc1OC | 31.9* | 18.2 | 19.3 | 32.9* | 3.9
O=C(c1cccnc1)N1CCCC1c1cccc(Cc2ccccc2F)n1 (centres undefined) | -46.7 | 0.0 | 5.5 | 8.2 | 0.0
COC(=O)c1c(C(=O)OC)c(-c2ccccc2)n(C)c1-c1ccccc1 | 20.6 | 19.0 | 26.6 | 8.2 | 3.3
OCCSc1nnc(N2CCCC2)n1-c1cccc(Cl)c1 | 17.7 | 4.3 | 11.3 | 3.3 | -0.5
Cc1ccc(S(=O)(=O)N2CCCC(c3nnc4ccccn34)C2)cc1 (centres undefined) | 6.4 | 4.5 | 0.5 | 12.6 | 0.4
COc1cc2c(cc1OC)C(COc1ccccc1OC)N(C(=O)c1ccc3ccccc3c1)CC2 (centres undefined) | -31.2 | 51.8* | 3.8 | 87.7* | -3.0
O=C(NCCc1nc2ccccc2[nH]1)c1cc2ccccc2o1 | -3.4 | -2.0 | 3.7 | 0.5 | -0.2
O=C(Nc1c(F)cccc1F)N1CCn2cccc2C1c1ccc(F)cc1 (centres undefined) | -61.1 | -33.2 | 2.2 | -3.7 | -1.3
Cc1cccc(NC(=O)C(Sc2ccc(NC(=O)c3ccccc3C(=O)O)cc2)c2ccccc2)c1 (centres undefined) | -38.2 | -23.1 | -15.4 | -18.8 | 12.5
O=C(CCCCCn1c(=O)[nH]c2ccccc2c1=O)NCc1ccccc1Cl | 47.9* | 24.7 | 18.6 | 28.1 | 1.8
CC(C)C(Nc1ccc(C(F)(F)F)cc1Cl)C(=O)Nc1nc2ccccc2[nH]1 (centres undefined) | 36.6* | 39.9* | 24.1 | -254.6 | 13.6
O=C(O)/C=C/c1ccncc1 | -12.3 | 0.9 | -12.4 | -0.3 | -1.0
Cc1ccc(-c2noc(-c3ccc(N4CCC5(CC4)OCCO5)nc3)n2)cc1 | -0.7 | 0.9 | -4.8 | 5.2 | 0.7
COC(=O)c1ccc(NC(=O)c2cccc3c2SCCC3=O)cc1 | 4.0 | 36.2* | 12.6 | 8.2 | 0.1
CCOC(=O)c1cc2c(ccn2C)n1CC(=O)NC(c1ccccc1)c1ccccc1 | -153.0 | 23.4 | -31.7 | 65.1* | -5.5
COc1ccccc1C(=O)Nc1nc2ccccc2n1CCOc1ccccc1 | · | -30.7 | · | 2.2 | 2.2
c1ccc(C2CCCN2c2ccccn2)cc1 (centres undefined) | 4.5 | 3.2 | 8.5 | -1.5 | 3.8
Cc1[nH]c(C(=O)NC2CCCCCC2)c(C)c1S(=O)(=O)N1CCCC1 | -34.4 | 43.0* | -9.7 | 38.7* | 8.3
COc1ccc([C@H]2N(C(=O)c3cc(C4CC4)on3)CCC[C@]23CCC(=O)N3)cc1 | -5.3 | -1.7 | 0.7 | 0.5 | 0.1
CCn1c(CNc2ccc(C)cc2)nnc1SCC(=O)Nc1ccc(C(=O)OC)cc1 | 8.0 | 24.0 | 42.4* | 2.6 | 0.0
Cc1cccc(C(=O)Nc2cc3c4c(c2)CC(=O)N4CCC3)c1 | -22.3 | -4.9 | 36.9* | 38.9* | -2.1
O=C(CSc1nnnn1-c1ccccc1)N1CCN(c2ccccc2)CC1 | 15.2 | 12.9 | 17.3 | -5.0 | 1.4
N=C1/C(=C/c2cn(Cc3ccccc3F)c3ccccc23)C(=O)N=C2SC(C(F)(F)F)=NN12 | -394.7 | -56.6 | -85.5 | 47.6* | 50.6*
O=C1COc2ccc(C(=O)COC(=O)c3ccc4ccccc4n3)cc2N1 | -195.4 | 44.2* | -44.3 | 20.1 | -7.2
